Shown are actives, neighbours in structure and some others; about 1.3% of the full set was active somewhere.
Giardia killer: Small Molecules that selectively kill Giardia lamblia: qHTS; Giardia lamblia trophozoite viability; activity change, % at 7.66 µM, hits read low; 340,000 tested, 0.15% active; in the data active means activity change below about -80%; inconclusive means between about -30% and that limit;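 further: parasites exposed to compound for two days anaerobically before the ATP read; on the % scale 0 is the no-effect control and ±100 the full control effect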
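ATP-content bioluminescence gauges trophozoite survival. Cells (100/well) receive compound and incubate anaerobically for 48 hrs at 37 deg C; detection reagent follows for 15-30 min at room temperature.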
miR-21 reporter: qHTS Assay for Modulators of miRNAs and/orActivators of miR-21; Potency, µM (titrated, usually from 38.3 µM), for the others: top-dose activity change, positive = activation, hits mostly activators; HeLa miR-21 FLuc reporter, luciferase, 48 h; 340,000 tested, under 10 active; AID 2288, 2010;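 further: % of control where 0% means no effect; miR-21 action dims this reporter so a rising signal means less miR-21 action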
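Compounds were titrated across several concentrations (up to approximately 40 uM) and incubated 48 hours with HeLa miR-21-FLuc reporter cells (miR-21 target sequence downstream of FLuc, endogenous miR-21). Readout was firefly luciferase luminescence after lytic detection reagent.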
ERG Ets-DNA blk: qHTS for Small Molecule Inhibitors of the ERG Ets/DNA interaction; Transcriptional regulator ERG (Homo sapiens), P11308; fluorescence polarization, His-ERG Ets domain / labelled DNA; Potency, µM (top dose mostly 76.9 µM), for the others: at the top dose FP activity, negative = inhibition, actives largely listed as inhibitors; 370,000 tested, 0.028% active; AID 624246, 2012; active means well fitted inhibition curve with a large enough effect in the polarisation, with a control signal flat; inconclusive means small, poorly fitted or top-dose-only effect, or effect the other way, or a change in a side signal; inactive means no such curve, though single readings can be large or run the other way; the % refers to the polarisation;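 further: polarization taken with two DNA probes labelled with fluorescein and Texas red; potency means the concentration at half of the fitted maximal effect; % of control where 0% means no effect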
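His-tagged ERG Ets domain (1 uM in the protein solution; 300mM KCl, 50mM Tris-HCl, 1mM EDTA, 1mM DTT, pH 7.5) received compound, then a probe mix of 5 nM fluorescein-DNA and 100nM Texas-615-DNA. Fluorescence polarization was read for both dyes.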
PTHR1 ag: qHTS for PTHR1 Agonists: Primary Screen; Parathyroid hormone/parathyroid hormone-related peptide receptor (Homo sapiens), Q03431; HEK293 GP2 PTHR1 cells, GloSensor cAMP luminescence, 1 h; Potency, µM (series often up to 115 µM), without a hit: top-dose activation, hits mostly activators; 410,000 tested, 0.075% active; further: potency means the concentration at half of the fitted maximal effect; nearly all actives have a fitted effect of over 55% in size
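HEK-293-derived GP2 cells expressing PTHR1 and a GloSensor cAMP reporter, 3,000/well, plated overnight, given luciferin plus IBMX (each 0.5 mM as added) for 1 h at 37 °C, then compound for 1 h at 37 °C. Luminescence was read after 15 min at room temperature.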
ALOX12 inh: Primary qHTS assay for inhibitors of human arachidonate 12S-lipoxygenase (ALOX12): Round 2 | purified 12hLO, xylenol orange hydroperoxide absorbance | Potency, µM (series often up to 108 µM), for inactives: top-dose activity change, negative = inhibition, actives largely listed as inhibitors | 580,000 tested, 1.1% active | AID 1671190, 2021; further: potency means the concentration at half of the fitted maximal effect; on the % scale 0 is the no-effect control and ±100 the full control effect
Target sequence (P18054 whole entry, looked up): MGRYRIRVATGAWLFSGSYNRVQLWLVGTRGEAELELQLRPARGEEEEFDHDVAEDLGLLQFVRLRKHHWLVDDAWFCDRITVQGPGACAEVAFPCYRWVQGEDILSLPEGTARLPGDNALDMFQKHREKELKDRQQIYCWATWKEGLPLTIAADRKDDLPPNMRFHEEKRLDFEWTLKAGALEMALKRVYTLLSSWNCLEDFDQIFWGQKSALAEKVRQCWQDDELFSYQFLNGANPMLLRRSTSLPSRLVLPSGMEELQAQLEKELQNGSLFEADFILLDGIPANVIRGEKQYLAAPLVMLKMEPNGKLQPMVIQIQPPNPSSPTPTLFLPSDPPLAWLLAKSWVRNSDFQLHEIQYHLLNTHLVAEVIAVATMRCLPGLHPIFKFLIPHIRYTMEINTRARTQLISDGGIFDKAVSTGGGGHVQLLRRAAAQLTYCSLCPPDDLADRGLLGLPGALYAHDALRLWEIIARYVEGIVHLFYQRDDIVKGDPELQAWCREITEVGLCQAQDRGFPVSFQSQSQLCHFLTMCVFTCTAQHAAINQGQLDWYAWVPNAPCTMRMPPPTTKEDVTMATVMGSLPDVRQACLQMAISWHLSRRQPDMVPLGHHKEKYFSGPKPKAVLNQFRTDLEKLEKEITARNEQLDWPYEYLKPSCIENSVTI
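Purified human 12hLO at 150 nM in 25 mM Hepes, 0.01% Triton X-100, pH 7.0, preincubated 15 min at room temperature with compound. Reaction started with 40 uM arachidonic acid, 30 min at room temperature. Hydroperoxide measured by Fe-xylenol orange, 573/405 nm absorbance ratio.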
PINK1 expr mod: A Quantitative High throughput Screen to Identify Chemical Modulators of PINK1 Expression; PINK1 immunofluorescence, high-content cytometry, 24 h; Potency, µM (series often up to 76.6 µM), for inactives: at the highest dose activation (PINK1 increase), usual class: activators; 410,000 tested, 0.2% active; active means well fitted activation curve with a large enough effect; inconclusive means small, poorly fitted or top-dose-only effect; cell line not stated here; further: potency means the concentration at half of the fitted maximal effect; % of control where 0% means no effect; nearly all actives have a fitted effect of over 65% in size
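Readout is PINK1 immunofluorescence, quantified alongside mitochondrial, cell and nuclear markers by laser-scanning microplate cytometry. Cells from a stable line were exposed to compound titrations (5 concentrations) for 24 hours, with CCCP controls.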
Numbers without * were called inactive; ! = a repeat was not active; [ ] = remark or other dose. Unless noted, the call rests on the fitted dose curve; in most records, active means well fitted curve in the direction sought with a large enough effect; inconclusive means small, poorly fitted or top-dose-only effect, or another doubt; inactive means no such curve, though single readings can be large; an effect the other way counts as inactive or inconclusive.

Screening CCN1CCN(c2cc(C(=O)O)c3cc(NC(=O)C(C)C)ccc3n2)CC1 returned ALOX12 inh 16µM*.
Screening COc1ccccc1-c1nccc(NCc2cccs2)n1 returned ALOX12 inh 13µM* and PINK1 expr mod 7%.
For CC1(C(=O)NS(=O)(=O)c2cccc(Cl)c2)CCN1C(=O)c1cccc(F)c1 (stereo not given) the results were PTHR1 ag inactive, ALOX12 inh -1% and PINK1 expr mod -1%.
Screening CCOC(=O)c1c(C)c(-c2ccccc2)n(CC(=O)Nc2cc(C)cc(C)c2)c1C returned miR-21 reporter -22%, ERG Ets-DNA blk 1%, PTHR1 ag -94%, ALOX12 inh 0% and PINK1 expr mod 18%.
`CN(C)S(=O)(=O)c1ccc(N2CCCC2)c(C(=O)OCC(=O)NC2CCCCC2)c1` gave Giardia killer -2, ERG Ets-DNA blk 6%, PTHR1 ag inactive, ALOX12 inh -1% and PINK1 expr mod 0%.
Screening OC(c1ccccc1)(c1ccccc1)C1CCN(C(=S)NCCc2ccccc2)CC1 returned Giardia killer -2, miR-21 reporter 18%, ERG Ets-DNA blk -3%, PTHR1 ag inactive, ALOX12 inh 40µM* and PINK1 expr mod 1%.
For NCC1CCN(CCc2ccccc2)C1 (stereo not given) the results were ALOX12 inh -24%.
For CN(Cc1cc(Cl)cc(Cl)c1)[C@H]1C[C@H]2c3[nH]c4ccccc4c3CCN2C(=O)[C@H]1CO the results were PTHR1 ag -73%, ALOX12 inh inconclusive and PINK1 expr mod 45µM*.
For CCOc1ccc(NC(=O)CN(C)C(=O)C2COc3ccccc3O2)cc1OCC (stereo not given) the results were Giardia killer 9, ERG Ets-DNA blk 8%, PTHR1 ag inactive, ALOX12 inh -5% and PINK1 expr mod -2%.
COc1cc(/C=C2/C(=O)NN(c3ccc(Cl)c(Cl)c3)C2=O)cc([N+](=O)[O-])c1O was read as Giardia killer -1, miR-21 reporter -2%, ERG Ets-DNA blk -6%, PTHR1 ag -28%, ALOX12 inh 35µM* and PINK1 expr mod -1%.
Cc1cc(-c2ccccc2)cc(C)n1 was read as Giardia killer 9, ERG Ets-DNA blk 3%, PTHR1 ag -14%, ALOX12 inh 0% and PINK1 expr mod 4%.
`COC(=O)[C@@]1(Cc2ccc(OC)cc2)[C@H]2c3cc(C(=O)N4CCCC4)n(CCn4cc([N+](=O)[O-])nc4C)c3C[C@H]2CN1C(=O)c1ccccc1` gave Giardia killer -83*, miR-21 reporter -2%, ERG Ets-DNA blk -3%, PTHR1 ag -23%, ALOX12 inh -2% and PINK1 expr mod 0%.
For O=C(NCC(Cl)c1ccc2ccccc2c1)c1c(F)cccc1F (stereo not given) the results were Giardia killer 25, miR-21 reporter 1%, ERG Ets-DNA blk 14%, PTHR1 ag inactive, ALOX12 inh 35µM* and PINK1 expr mod 6%.
Cc1ccc(S(=O)(=O)/N=C2\C=C(NS(=O)(=O)c3ccccc3)C(=O)c3ccccc32)c(C)c1 was read as Giardia killer -8, ERG Ets-DNA blk 9%, PTHR1 ag inactive, ALOX12 inh inconclusive and PINK1 expr mod -1%.
For O=C(c1ccc(Cl)cc1)N1CC2(CCN(C3CCCCC3)C2)Cc2ccccc21 (stereo not given) the results were ALOX12 inh -1%[6.33 µM].
Screening CCOC(=O)C1CCN(C(=O)COc2ccc(Br)cc2)CC1 returned Giardia killer 10, miR-21 reporter -5%, ERG Ets-DNA blk 0%, PTHR1 ag -3%[57.5 µM], ALOX12 inh 0% and PINK1 expr mod -5%[38.3 µM].
For O=C(NCCS(=O)(=O)NCc1ccccc1)c1ccccc1 the results were Giardia killer 3, ERG Ets-DNA blk 12%, PTHR1 ag -12%, ALOX12 inh 18% and PINK1 expr mod 0%.
For COc1ccc(C(C(=O)NC2CCCC2)N(C(=O)c2snc(-c3ccc(F)cc3)c2N)c2ccc(OC)cc2)cc1 (stereo not given) the results were Giardia killer 20, miR-21 reporter -3%, ERG Ets-DNA blk 8%, PTHR1 ag inactive, ALOX12 inh -25% and PINK1 expr mod -4%.
For CN1C(=O)c2ccccc2NC1c1cc2ccccc2[nH]c1=O (stereo not given) the results were ALOX12 inh 7.1µM*.
O=C1Cc2c(-c3ccc4c(c3)OCO4)n[nH]c2CN1Cc1ccccn1 was read as ALOX12 inh 0%[176 µM].
Screening CC(NC(=S)NCCc1ccccc1)c1ccc(C(C)(C)C)cc1 (stereo not given) returned ALOX12 inh 40µM*.
For COc1cccc(NC(=S)N/N=C2\CC(C)(C)Oc3ccc(O)cc32)c1 the results were Giardia killer -15, miR-21 reporter 16%, ERG Ets-DNA blk 5%, PTHR1 ag inactive, ALOX12 inh 32µM* and PINK1 expr mod 1%.
For Oc1[nH]c2ccccc2c1N=Nc1ccccc1Cl the results were Giardia killer -13, ERG Ets-DNA blk -15%, PTHR1 ag inactive, ALOX12 inh 4% and PINK1 expr mod 32µM*.
`COc1cccc(/C=C2\SC(=S)NC2=O)c1OS(=O)(=O)c1ccc(NC(C)=O)cc1` gave Giardia killer -5, miR-21 reporter -7%, ERG Ets-DNA blk 3%, PTHR1 ag inactive, ALOX12 inh inconclusive and PINK1 expr mod -2%.
Screening CN1CCN(c2cc(C(=O)O)c3cc(NC(=O)c4ccc(Cl)cc4)ccc3n2)CC1 returned ALOX12 inh -82%.
`Cc1ccc(C2CC(=O)N3CN(Cc4ccccc4)CSC3=C2C#N)cc1` (stereo not given) gave ALOX12 inh 5.6µM*.
N#Cc1c2nc3ccccc3nc2n2cc(NC(=O)c3ccc(F)cc3)ccc12 was read as Giardia killer -3, miR-21 reporter -5%, ERG Ets-DNA blk 59%, PTHR1 ag inactive, ALOX12 inh 40µM* and PINK1 expr mod 3%.
Screening CN1/C(=C\C=C2/C(=O)Oc3ccccc3C2=O)C(C)(C)c2ccccc21 returned Giardia killer 0, miR-21 reporter -30%, ERG Ets-DNA blk 4%, PTHR1 ag -13%, ALOX12 inh 12% and PINK1 expr mod 13µM*.
COc1ccccc1OC(C)C(=O)Nc1ccc2c(c1)n(C)c(=O)n2C (stereo not given) was read as Giardia killer 7, miR-21 reporter -17%, ERG Ets-DNA blk -3%, PTHR1 ag inactive, ALOX12 inh 18% and PINK1 expr mod 4%.

Screens from PubChem BioAssay.
